BAZ2B block – blocks human BAZ2B; actives 4.4% (n = 360,000); AID 504333; Potency, µM (titrated, usually from 114 µM), for inactives: top-dose activity change, negative = inhibition, most hits filed as inhibitors; AlphaScreen BAZ2B-H3K14Ac peptide displacement; also: % is scaled to controls: 0 for no effect and ±100 for the full control effect; nearly all actives have a fitted effect of over 60% in size
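Multi-concentration screen (max 110 uM) measuring displacement of acetylated histone H3 peptide from BAZ2B by AlphaScreen, using 50 nM protein, 50 nM peptide and 10 ug/mL streptavidin donor plus Ni-chelate acceptor beads.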
JMJD2A Tudor inh – JMJD2A Tudor domain (human) inhibition | O75164 | AlphaScreen JMJD2A-Tudor / H3K4me3 peptide binding | Potency, µM (highest dose often 114 µM), inactives show at the top dose activity change, negative = inhibition, hits mostly inhibitors | actives 4.4% (n = 390,000) | AID 504339; also: % is scaled to controls: 0 for no effect and ±100 for the full control effect; nearly all actives have a fitted effect of over 50% in size
Sfp inh – inhibitors of Bacillus subtilis Sfp phosphopantetheinyl transferase. Potency, µM, without a hit: largest response in the series, negative = inhibition, hits mostly inhibitors. Biochemical Sfp PPTase activity, qHTS. Q9F4F7. actives 3.5% (n = 310,000). AID 1490;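 also: the enzyme is Sfp with the accession as filed and its product quenches rhodamine fluorescence; 0% = enzyme reaction without inhibitor and -100% = no enzyme wells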
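Fluorescence-quenching assay with 15 nM Sfp, 5 uM rhodamine-CoA and 12.5 uM BHQ-2-labelled ybbR peptide in pH 7.6 Hepes/MgCl2 buffer. Enzyme was pre-incubated with compound for 15 min at room temperature. Rate was taken from the 30-min fluorescence change (525/598 nm).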
HP1b binding inh – HP1-beta chromodomain-methylated histone interaction inhibition; actives 0.56% (n = 390,000); Potency, µM (top dose mostly 114 µM), for inactives: at the highest dose activity change, negative = inhibition, most hits filed as inhibitors; AlphaScreen HP1-beta / biotin-H3K9me3 peptide binding; P83916; also: nearly all actives have a fitted effect of over 70% in size
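HP1-beta protein (50 nM final) preincubated 30 min at room temperature with biotinylated H3(1-18)K9me3 peptide (50 nM) in PBS pH 7.4, 0.01% Tween-20, then compound added for 30 min. AlphaScreen streptavidin donor/nickel chelate acceptor beads (10 ug/mL final), 30 min dark, luminescence read.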
G9a inh – G9a (human) methyltransferase inhibition. actives 8.8% (n = 350,000). G9a H3K9 monomethylation, AlphaScreen, 2 h. Potency, µM (highest dose often 102 µM), inactives show at the top dose activity, negative = inhibition, actives largely listed as inhibitors. Q96KQ7; also: % is scaled to controls: 0 for no effect and ±100 for the full control effect; nearly all actives have a fitted effect of over 75% in size
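Quantitative HTS format: methyltransferase activity on a biotin-tagged H3K9 peptide is measured by AlphaScreen, using a rabbit anti-monomethyl-H3K9 antibody with streptavidin donor and anti-IgG acceptor beads. Final levels are 20 nM enzyme, 500 nM peptide, 20 uM SAM; 2 h RT.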
L3MBTL1 block – inhibitors of human L3MBTL1; Q9Y468; AlphaScreen L3MBTL1–H3K9me1 peptide binding; Potency, µM (top dose mostly 57.1 µM), inactives show at the highest dose activity, negative = inhibition, actives largely listed as inhibitors; actives 0.66% (n = 230,000); AID 485360; also: % is scaled to controls: 0 for no effect and ±100 for the full control effect; nearly all actives have a fitted effect of over 60% in size
Target sequence (Q9Y468 whole entry, looked up): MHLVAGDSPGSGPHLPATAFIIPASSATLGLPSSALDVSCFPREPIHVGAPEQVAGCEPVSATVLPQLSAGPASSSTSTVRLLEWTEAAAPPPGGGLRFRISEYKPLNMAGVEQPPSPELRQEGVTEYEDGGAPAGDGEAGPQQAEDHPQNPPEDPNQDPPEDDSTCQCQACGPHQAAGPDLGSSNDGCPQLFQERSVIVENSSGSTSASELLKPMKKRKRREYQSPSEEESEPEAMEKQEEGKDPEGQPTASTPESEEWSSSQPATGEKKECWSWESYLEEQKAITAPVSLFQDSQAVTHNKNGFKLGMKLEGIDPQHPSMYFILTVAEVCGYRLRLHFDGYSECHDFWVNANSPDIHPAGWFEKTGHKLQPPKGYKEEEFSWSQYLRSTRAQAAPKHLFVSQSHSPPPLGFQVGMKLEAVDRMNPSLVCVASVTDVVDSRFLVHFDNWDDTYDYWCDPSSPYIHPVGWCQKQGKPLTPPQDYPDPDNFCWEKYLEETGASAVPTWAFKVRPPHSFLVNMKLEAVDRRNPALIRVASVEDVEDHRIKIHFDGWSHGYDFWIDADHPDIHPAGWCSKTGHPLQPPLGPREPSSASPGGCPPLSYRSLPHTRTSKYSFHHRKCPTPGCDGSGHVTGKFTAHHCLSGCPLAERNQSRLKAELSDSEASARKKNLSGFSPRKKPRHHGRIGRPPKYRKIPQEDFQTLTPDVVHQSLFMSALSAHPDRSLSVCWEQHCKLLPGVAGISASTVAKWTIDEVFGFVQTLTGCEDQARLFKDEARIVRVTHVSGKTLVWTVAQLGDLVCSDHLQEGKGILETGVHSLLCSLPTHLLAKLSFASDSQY
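First, the protein-peptide complex forms for 30 min at room temperature (L3MBTL1 50 nM, biotinylated H3K9me1 peptide 75 nM). Next, compounds are pin-transferred and incubated 30 min. Finally, AlphaScreen beads are added and read after 30 min.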
Starred values were filed as active, the others as inactive; ? = inconclusive; nt = no result shown; [ ] = dose if it differs, or a comment. In the library only some 12% were active in any assay of this set; here they are far more common. Calls follow the shape of the dose curve; as a rule, active = well fitted curve in the direction sought with a large enough effect; inconclusive = small, poorly fitted or top-dose-only effect, or another doubt; inactive = no such curve, though single readings can be large; an effect the other way counts as inactive or inconclusive. Potency is read from the fitted curve at half-maximal effect.

SMILES | BAZ2B block | JMJD2A Tudor inh | Sfp inh | HP1b binding inh | G9a inh | L3MBTL1 block
Cc1ccc(CSc2sc(C(=O)c3ccccc3)c(N)c2C#N)cc1 | 19% | 20% | -7% | 81% | -33%[59 µM] | nt
CCOC(=O)c1c(NC(=O)c2ccco2)sc2c1CCCC2 | nt | ? | 15% | -13% | 7%[59 µM] | 0%
CCOC(=O)N1CCN(C(=O)CCC(=O)c2ccc(OCC)cc2)CC1 | -16% | -1% | 1% | -1% | -6% | nt
Cc1ccc(CN(CC2CCCO2)C(=O)CN2C(=O)C(C(C)C)Oc3ccccc32)o1 (configuration not stated) | -7% | -27% | 45µM* | 8% | ? | -5%
Oc1ccccc1Nc1nc(NCc2ccco2)c2ccccc2n1 | 45µM* | ? | 25µM* | -19% | 50µM* | -17%
NC(=O)c1ccc2c(c1)S(=O)(=O)c1ccccc1C2=O | 9% | -12% | -27% | 38% | -1%[2.33 µM] | 63%
COCCCNC(=S)N1CCN(C(c2ccccc2)c2ccccc2)CC1 | -25% | -26% | 7% | 31% | 31% | nt
COc1ccc(CNC(=O)Cn2c(=O)nc(-c3ccccc3)c3cc(Cl)ccc32)cc1OC | -14% | -2% | nt | 44% | 4%[12.7 µM] | nt
CNC(=O)c1c(NC(=O)C2=COCCO2)sc2c1CCN(C(=O)OC)C2 | -9% | -12% | nt | 29% | 4% | -1%
CC1(OC(=O)c2ccc(Cl)nc2)C(=O)C=C2C=C3CCCN3C=C2C1=O (configuration not stated) | ? | 45µM* | ? | ? | -32%[59 µM] | nt
CSCCC(C(=O)O)N1C(=O)c2ccc(C(=O)O)cc2C1=O (configuration not stated) | -10% | 79µM* | -9% | 21% | 25µM* | -4%
Cc1ccc([C@@H]2[C@@H]3C(=O)N(C)C(=O)[C@@H]3[C@]3(C)C(=O)N(Cc4ccc(-c5ccccc5)cc4)CC(=O)N23)o1 | -7% | -16% | 50µM* | 33% | ? | -3%
CNc1ncncc1-c1c(C)noc1C | nt | nt | 9% | nt | 5%[0.501 µM] | nt
COc1cccc(/C=N/Nc2cc(-n3nc(C)cc3-c3ccccc3)ncn2)c1O | -6% | -15% | 13% | 34% | 19%[59 µM] | -4%
BrC(/C=N/N1CCN(Cc2ccccc2)CC1)=C/c1ccccc1 | ? | 40µM* | 0% | -18% | ? | -27%
C[C@@H](N)CCCP(=O)(O)O | nt | nt | -18% | nt | ? | nt
Cc1ccc(OCC(=O)NCC(=O)OCc2cc(=O)n3nc(C)sc3n2)cc1 | -12% | -15% | nt | 54% | -1%[59 µM] | nt
Cc1ccc(OCCn2c(=S)[nH]c3ccccc32)c(C(C)C)c1 | ? | -25% | 1% | -10% | nt | -7%
O=C(Cn1cc(S(=O)(=O)N2CCCC2)c(S(=O)(=O)N2CCCC2)c1)Nc1ccccc1 | 7%[57.1 µM] | -19% | nt | 4% | -8%[59 µM] | nt
CCOc1cccc2sc(N(CCN(C)C)C(=O)c3ccc4ccccc4c3)nc12 | ? | ? | -7% | -16% | 50µM* | nt
CC1CCN(C(c2ccc(N(C)C)cc2)c2nnnn2C(C)(C)C)CC1 (configuration not stated) | 50µM* | 56µM* | 20µM* | ? | ? | nt
COc1ccc(-c2nnc3ccc(SCC(=O)N4CCCCCC4)nn23)cc1OC | 7% | -28% | 17% | 34% | ? | -9%
CCN(Cc1ccccc1)S(=O)(=O)c1ccc(C(=O)N(CCCN(C)C)c2nc3c(C)c(C)ccc3s2)cc1 | 10µM* | ? | nt | -11% | 35µM* | -10%
CN(C)S(=O)(=O)c1cccc(NC(=O)COC(=O)c2cccc(S(=O)(=O)N3CCc4ccccc4C3)c2)c1 | ? | -21% | 10% | 28% | 1.6µM* | -4%
CCN(CC(=O)NC(=O)NC1CCCC1)Cc1ccccc1 | -1% | -4% | nt | 36% | -1% | 5%
SMILES | BAZ2B block | JMJD2A Tudor inh | Sfp inh | HP1b binding inh | G9a inh | L3MBTL1 block
Cc1ccc(Nc2nc(C3CC3)cs2)cc1 | -5% | nt | 45µM* | nt | 40µM* | 8%
O=C(Cn1c(=O)cnc2ccccc21)NC1CCC(O)CC1 (configuration not stated) | 5% | -3% | nt | 33% | 4%[12.7 µM] | 2%
O=C1NC(=O)/C(=C/c2cccc3ccccc23)S1 | -32% | -16% | 10% | 17% | -10% | -6%
CO[C@@H]1COC(=O)C/C=C\[C@@H](C)[C@H](OC)COC(=O)C/C=C\[C@H]1C | nt | nt | 11% | nt | nt | nt
CCCCCNC(=O)c1cn(CC)c2cc(N3CCN(C)CC3)c(F)cc2c1=O | -2% | -10% | 8% | -3% | 43%[0.501 µM] | nt
CC[C@H](C)NC(=O)c1ccc(Cn2c(=S)[nH]c3c([nH]c4ccc(OC)cc43)c2=O)cc1 | 71µM* | ? | 11% | -1% | 56µM* | ?
O=C(c1ccc2[nH]ccc2c1)N1CCCC(Nc2ccccc2)C1 (configuration not stated) | ? | -19% | -3% | 25% | -2% | nt
Cc1ccc(C)c(S(=O)(=O)N2CCCCC2CCNC(=O)C(=O)NC2CC2)c1 (configuration not stated) | 11% | -6% | nt | 25% | -3%[0.501 µM] | -12%
OCCN1CCN(c2cc(-c3ccccc3)c3ccccc3n2)CC1 | 40µM* | 0.79µM* | -23% | ? | ? | -9%
CN1CCN(CCCNC(=O)c2ccc(/C=C3\Sc4ccccc4N(Cc4ccccc4F)C3=O)cc2)CC1 | ? | ? | 40µM* | 10% | ? | nt
CCOCCCNC(=S)N(CCO)Cc1cc2cc3c(cc2[nH]c1=O)OCCO3 | -30% | -11% | 56µM* | 24% | -18%[0.501 µM] | 4%[2.29 µM]
N.N.O=C(O)C1(C(=O)O)CCC1.[Pt+2] | nt | nt | nt | nt | 0.28µM* | nt

Bioassay records deposited in PubChem BioAssay by National Center for Advancing Translational Sciences (NCATS).
